# Measurements taken from PubChem BioAssay (NCATS).
# Values joined by “and” are separate entries in the source; they are usually repeats but may differ in a detail not shown here. Equal values may be shown once. Results filed as inconclusive are left out. Some structures have more than one record in an assay (separate samples or runs), and their calls can disagree. Active and inactive are the calls of the source. Unless noted, calls follow the shape of the dose curve; as a rule, active = well fitted curve in either direction with a large enough effect (not every such curve was filed as active); inconclusive = small, poorly fitted or top-dose-only effect, or another doubt; inactive = flat fitted curve, though single readings scatter.
# What was measured:
# [1] = AP1 Signaling Pathway (AID 357); conditions: ME-180 (cervical carcinoma) AP-1-bla reporter, EGF-induced, beta-lactamase ratio, 5 h;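 also: ME-180 reporter cells stimulated with EGF at its EC50 level; % is scaled to controls: 0 for no effect and ±100 for the full control effect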
# In short: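 Modulation of EGF-driven AP-1 transcription was assessed with a beta-lactamase reporter in ME-180 cells. Compound and EC50 EGF were co-incubated 5 hours at 37 °C before 2.5-hour CCF4 loading at room temperature and dual-emission reading.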
# [2] = NFAT Signaling Pathway (AID 444); conditions: Jurkat NFAT-bla M1, carbachol, beta-lactamase ratio, 5 h;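 also: carbachol stimulus at about its EC50 of 1 µM final; % is scaled to controls: 0 for no effect and ±100 for the full control effect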
# In short: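 Jurkat cells with NFAT-driven β-lactamase reporter and co-expressed M1 receptor, stimulated with carbachol (final 1 uM, ~EC50), compound titration, 5 h at 37 °C. CCF4 loaded 1 h at RT; 460/530 nm ratio gave %activity and AC50.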
# [3] = molecular target: Cytochrome P450 1A2 (Homo sapiens) (UniProt P05177); assay: p450-cyp1a2 (AID 410; calls by dose curve; also: potency is read from the fitted curve at half-maximal effect;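 as to activity change, negative = inhibition: -100% = full effect of reference inhibitor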); conditions: recombinant CYP1A2, luciferin-ME demethylation, luminescence; series mostly up to 57 µM
# In short: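 Luminescent readout of luciferin formed from Luciferin-ME by human CYP1A2; data normalized against complete inhibition by 57 uM furafylline. Enzyme 20nM, substrate 100uM at Km, 100mM KPO4 buffer, 60 min reaction at room temperature.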
# [4] = Cell Viability - Hek293 (AID 427;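 active = compounds whose dose-response curve shows a full or clear partial loss of cell viability, called from curve shape rather than a numeric limit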;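 also: potency is read from the fitted curve at half-maximal effect; cells exposed to compound for 40 hours at 37 °C before reading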); conditions: qHTS
# In short: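 Luminescent ATP content (CellTiter-Glo, 20 min at room temperature) was measured after a 40 hr, 37 °C compound exposure of HEK293 cells. AC50 values came from Hill-equation fits of qHTS concentration-response data normalized to DMSO and 100 uM tamoxifen.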
# [5] = Cell Viability - SK-N-SH (AID 435; calls by dose curve;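 also: potency is read from the fitted curve at half-maximal effect; compound exposure lasted 40 h at 37 °C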); conditions: SK-N-SH neuroblastoma cell viability qHTS
# In short: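 Luminescent ATP signal served as the viability read-out after 40 hours of compound treatment of human neuroblastoma SK-N-SH cells. Concentration-response data, scaled between DMSO and 100 uM tamoxifen, gave AC50 values by standard Hill modeling.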
# Cytochrome P450 1A2 (Homo sapiens), sequence (P05177 whole entry, looked up): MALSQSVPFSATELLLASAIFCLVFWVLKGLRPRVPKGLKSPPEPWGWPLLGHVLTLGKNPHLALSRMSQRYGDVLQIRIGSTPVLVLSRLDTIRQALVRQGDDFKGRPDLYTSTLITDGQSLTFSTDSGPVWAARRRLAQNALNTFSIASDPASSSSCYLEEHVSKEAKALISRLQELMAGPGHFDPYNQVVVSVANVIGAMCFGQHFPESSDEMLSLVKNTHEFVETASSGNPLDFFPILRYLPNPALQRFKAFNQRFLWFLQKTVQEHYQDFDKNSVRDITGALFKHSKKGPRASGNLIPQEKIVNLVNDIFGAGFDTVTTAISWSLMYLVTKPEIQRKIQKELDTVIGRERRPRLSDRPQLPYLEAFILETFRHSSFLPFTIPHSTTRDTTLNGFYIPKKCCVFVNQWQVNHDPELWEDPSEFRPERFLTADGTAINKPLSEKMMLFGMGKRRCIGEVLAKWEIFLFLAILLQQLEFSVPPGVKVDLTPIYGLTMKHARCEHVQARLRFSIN
SMILES,"activity change, negative = inhibition ([1]; at 17.2 µM (top of the series))","activity change, negative = inhibition ([1]; at 38 µM (top of the series))","activity change, negative = inhibition ([2]; at 17.2 µM (top of the series))",Potency [3],"activity change, negative = inhibition ([2]; at 38 µM (top of the series))",Potency [4],Potency [5]
CCCCNc1ccc(C(=O)OCCN(C)C)cc1,-19.5% (inactive),22.1% (inactive),-27.7% (inactive),–,–,–,–
C[N+](C)(C)CCOC(N)=O,–,21.2% (inactive),–,inactive,–,–,–
COc1cc2c(cc1OC)-c1cc(=Nc3c(C)cc(C)cc3C)n(C)c(=O)n1CC2,–,-25.7% (inactive),–,inactive,-16.6% (inactive),–,–
Nc1nc(N)c2nc(-c3ccccc3)c(N)nc2n1,16.6% (inactive) and 10.9% (inactive),-2.44% (inactive),–,–,–,18 µM (active),66.1 µM (active)
Cc1ccc(=O)n(-c2ccccc2)c1,–,-0.00383% (inactive),–,inactive and 31.6 µM (active),14.9% (inactive),–,–
NCCCNCCSP(=O)(O)O,–,11.2% (inactive),–,inactive,-0.295% (inactive),–,–
C[C@H](CS)C(=O)N1CCC[C@H]1C(=O)O,-1.77% (inactive),3.53% (inactive),2% (inactive),inactive,-1.57% (inactive),–,–
CCCCNc1c(C(=O)OCC)c(C)nc2c1cnn2CC,–,-13.4% (inactive),-22.8% (inactive),631 nM (active) and 63.1 nM (active),-0.356% (inactive),–,–
CN(C)CCOC(=O)COc1ccc(Cl)cc1,0.605% (inactive),-0.251% (inactive),0.868% (inactive),15.8 µM (active) and 10 µM (active),7.1% (inactive),–,–
CN/C(=C\[N+](=O)[O-])NCCSCc1ccc(CN(C)C)o1,-3.39% (inactive),-6.59% (inactive),-7.07% (inactive),–,1.99% (inactive),–,–
O=C(CCCN1CCC(O)(c2cccc(C(F)(F)F)c2)CC1)c1ccc(F)cc1,–,14.4% (inactive),–,inactive,-2.13% (inactive),–,–
